BaF3 parental – parental Ba/F3 cell viability inhibition, counter-screen for JAK2V617F inhibitor project, murine pro-B, CellTiter-Glo luminescence; hit rate 1.1% among 220,000; inhibition, % at 5.6 µM; CellTiter-Glo ATP luminescence;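 active = inhibition above a per-campaign cutoff, the mean inhibition of all tested compounds plus 3 SD, cut at about 27% in these data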;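 also: 0% = DMSO wells and 100% = JAK Inhibitor I control wells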
Ba/F3 V617F tox – reduced viability of JAK2V617F-dependent Ba/F3 cells, primary screen, JAK2V617F inhibitor project, cell-based, Ba/F3 EpoR-JAK2V617F, luminescence. hit rate 1.1% among 220,000. inhibition, % at 5.6 µM. ATP luminescence;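 active = inhibition above the campaign mean plus 3 SD over all tested compounds, cut at about 24% in these data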;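 also: cytokine-independent growth of Ba/F3 cells driven by EpoR plus mutant JAK2; 0% = DMSO-treated cells and 100% = JAK inhibitor I control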
KLF5 inh – KLF5 expression inhibitors, primary screen, DLD-1 cells, luminescence | inhibition, % at 5 µM | hit rate 0.23% among 290,000 | DLD-1 KLF5 promoter-luciferase reporter;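 active = inhibition above a per-plate limit of that plate's mean compound inhibition plus 3 SD, cut at about 60% in these data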;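 also: 0% = DMSO wells and 100% = LY294002 at 200 µM; higher means less KLF5 promoter-driven luciferase light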
APP transl inh – inhibitors of APP translation via 5'UTR reporter, primary screen, APP 5'UTR luciferase, SH-SY5Y cells | inhibition, % at 2 µM | SH-SY5Y APP 5'UTR-luciferase reporter, luminescence | AID 1285, 2008 | hit rate 0.82% among 190,000;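 active = inhibition above a set limit, derived from the sample mean plus 3 SD, cut at about 45% in these data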
IEC-6 cytotox – cytotoxicity in IEC-6 intestinal epithelial cells, primary screen, cytotoxicity control for KLF5 inhibitor project, cell-based, luminescence. IEC-6 cytotoxicity, luminescence viability. inhibition, % at 5 µM. hit rate 0.78% among 290,000. AID 1825, 2009; in the data active = inhibition above about 22%;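 also: 0% = plate median of test compound wells and 100% = cytotoxic reference compound wells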
* = called active by the depositor; . = no result shown. Only some compounds are listed: those with a hit (about 1.8% of all), similar ones and a draw of the others.

SMILES	BaF3 parental	Ba/F3 V617F tox	KLF5 inh	APP transl inh	IEC-6 cytotox
Cc1noc(C)c1-c1nnc(-c2ccc(OC(F)(F)F)cc2)o1	-2	-3	-12	.	0
O=C(c1nnsc1S(=O)c1ccc(Cl)cc1)N1CCOCC1 (stereo unspecified)	40*	90*	14	48*	14
O=C(NNC(=S)Nc1ccc(F)cc1)c1ccccc1OC(F)F	5	-1	-19	12	-2
Cc1ccc(NC2=C(N3CCCCC3)C(=O)c3ccccc3C2=O)cc1	98*	96*	17	-25	-1
CN1c2ccccc2C(C)(C)[C@]12C=Cc1cc(O)ccc1O2	61*	74*	-13	-7	7
COc1ccc2c(c1)[nH]c1c(N3CCN(Cc4ccc5c(c4)OCO5)CC3)ncnc12	37*	40*	-27	3	14
Cc1c(C(C)(C)C)c(C=S)n2ccccc12	3	-2	6	70*	5
Cc1ccc(NC(=O)/C(=C/c2cccs2)NC(=O)c2ccco2)cc1	29*	-3	-11	3	-2
CCCCN(CCCC)C(=O)c1cc2ccccc2c(=O)o1	37*	19	12	26	-6
Cc1ccc(-c2nc(CN(C)Cc3cccc4cnccc34)c(C)o2)s1	4	0	-43	17	-3
COc1ccccc1NC(=O)NCCCCc1ccccc1	.	.	-22	.	-5
C/C(Cl)=C\Cn1c(O)c(N=NC(N)=S)c2cc(Br)ccc21	4	4	-8	31	30*
COc1ccc(CNS(=O)(=O)c2ccc3c(c2)N(C(C)=O)CC(C)S3)cc1 (stereo unspecified)	.	.	2	.	0
CCOC(=O)C(C)Oc1cccc2c(=O)n(CC(=O)NCc3ccc4c(c3)OCO4)ccc12 (stereo unspecified)	42*	59*	17	-6	18
COc1ccc(C(=O)COc2ccc3c(C)cc(=O)oc3c2)cc1	.	.	-31	.	-3
O=C(Nc1ccc(Cl)c(Cl)c1)Nc1nccs1	71*	73*	33	.	78*
COc1ccc(NC(=O)CN2CCC(C(=O)c3ccc(F)cc3)CC2)c(OC)c1	.	.	3	.	1
O=C1C2C(C(=O)N1/N=C/c1ccc(N3CCCCC3)o1)C1C=CC2C12CC2 (stereo unspecified)	5	-1	-47	17	-3
CC(C)CNC(=O)NC(=O)COc1ncnc2sccc12	0	-3	-26	-3	-2
COc1ccc(C2=[N+](C)CCn3cccc32)c(OC)c1	67*	77*	-4	2	7
OCCN(CCO)CC(O)COc1ccc(C23CC4CC(CC(C4)C2)C3)cc1 (stereo unspecified)	6	-3	2	53*	-7
O=C(OCn1ncc(Br)c(Br)c1=O)c1c(F)cccc1F	67*	74*	-39	96*	11
Cc1ccc(S(=O)(=O)N(C)C)cc1NC(=O)c1cc(=O)c2ccccc2o1	.	.	-24	.	4
CCCCCc1ccc(OCCCC[n+]2cccc(C)c2)c(CCCCC)c1	95*	102*	26	14	21
CCOC(=O)Cn1nnnc1CN(Cc1cccs1)Cc1cc2cc(C)ccc2[nH]c1=O	2	-1	7	62*	-7
SMILES	BaF3 parental	Ba/F3 V617F tox	KLF5 inh	APP transl inh	IEC-6 cytotox
COc1cc(C(=O)Nc2ccc3c(c2)Cc2ccccc2-3)cc(OC)c1OC	-1	-5	11	4	6
N#CC1=C(SCC(=O)c2ccc(Br)cc2)NC2=C(C(=O)CCC2)C1c1ccco1 (stereo unspecified)	2	1	-8	67*	3
Cc1[nH]c2ccccc2c1/C=C/c1cc[n+](C)cc1	77*	85*	-23	-10	5
Cn1c(=O)c2c(ncn2CC(=O)N/N=C/C=C/c2ccccc2[N+](=O)[O-])n(C)c1=O	5	-3	2	.	0
N#Cc1nc(COc2ccc(F)cc2)oc1N1CCC(Cc2ccccc2)CC1	-1	-2	-42	66*	1
C=CCNc1cc(N2CCCC2)ccc1[N+](=O)[O-]	6	3	-4	57*	7
Oc1ccccc1/C=N/Nc1ccccc1	4	0	-6	-38	1
CCOc1ccccc1N(C)C(=O)C1CCN(S(=O)(=O)c2cccc3nonc23)CC1	5	-2	-23	63*	-3
Cc1ccc(S(=O)(=O)NCC(=O)NCc2ccncc2)cc1	2	-1	-3	-3	-6
c1coc(CNc2nc3ccccc3s2)c1	.	.	-127	.	-5
COCCNC(=O)CN(C(=O)c1ccc(N2CCCC2)nc1)c1ccc(F)c(Cl)c1	.	.	-25	.	2
Cc1cc(C)c(NC(=O)CS(=O)CC(=O)NC2CCCc3ccccc32)c(C)c1 (stereo unspecified)	2	2	-16	-3	11
Oc1c(CN2CCCCC2)cc(Br)c2cccnc12	27*	44*	41	67*	-6
Cc1c(Cl)cccc1NC(=S)N=Nc1c(O)n(CN2CCOCC2)c2ccccc12	6	7	-21	46*	16
N=c1c2c(n(Cc3ccc(F)cc3)c3c1CCC3)CCCC2	57*	55*	13	8	-1
COc1ccc(-c2nnc(SCc3nc4ccccc4c(=O)[nH]3)o2)cc1	53*	0	-11	.	2
CC(=O)C1=C(O)CC(c2ccccc2)CC1=NCCc1c(C)[nH]c2ccc(C)cc12 (stereo unspecified)	6	1	-9	-10	3
CCc1c(C)c2ccc(OCC(=O)NCC3CCC(C(=O)O)CC3)cc2oc1=O (stereo unspecified)	.	.	-33	.	1
CCCCN(CC)CCCNC(=O)c1cc2c(=O)n(CC)c3ccccc3c2s1	.	.	-33	.	22
O=S(=O)(c1ccccc1)N(CC1CO1)c1cc(Cl)ccc1Cl (stereo unspecified)	.	.	2	.	5
N=c1c(C(=O)NCC2CCCO2)cc2c(=O)n3ccccc3nc2n1Cc1ccccc1 (stereo unspecified)	.	.	-42	.	-4
CC1(C)CC(N2CCCC2)=CC(=[N+]2CCCCCC2)C1	71*	99*	1	2	30*
Cc1cc(C)cc(NC(=O)C2CCN(S(=O)(=O)c3ccc4c(c3)NC(=O)C(C)S4)CC2)c1 (stereo unspecified)	.	.	-13	.	-3
O=C(Nc1ccnn1C1CCN(C(=O)c2cccc(Cl)c2)CC1)C1CCOC1 (stereo unspecified)	.	.	-17	.	8
COCc1[nH]c(=S)[nH]c(=O)c1C	0	-1	-5	.	4
CCN(CC)c1ccc(/C=N/NC(=O)c2c(Cl)cnn2C)c(O)c1	0	-1	35	60*	8
Cc1c(CN(C)C(=O)/C=C/c2ccc([N+](=O)[O-])cc2)cnn1C	3	-1	-23	19	-7
